Assay outcomes from PubChem.
CYP2C9 activ = increases human cytochrome P450 2C9 activity; P11712; recombinant CYP2C9, luciferin-H conversion, luminescence; stronger effect = higher value; factor 1 = untreated enzyme, 0 = blocked; activation factor at 5 µM; actives 1.4% (n = 96,000); AID 1024;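 active means activation factor of 2 or more for CYP2C9 at a 5 µM dose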;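 further: 0 = sulfaphenazole-blocked wells and 1 = vehicle-only wells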
Target sequence (P11712 whole entry, looked up): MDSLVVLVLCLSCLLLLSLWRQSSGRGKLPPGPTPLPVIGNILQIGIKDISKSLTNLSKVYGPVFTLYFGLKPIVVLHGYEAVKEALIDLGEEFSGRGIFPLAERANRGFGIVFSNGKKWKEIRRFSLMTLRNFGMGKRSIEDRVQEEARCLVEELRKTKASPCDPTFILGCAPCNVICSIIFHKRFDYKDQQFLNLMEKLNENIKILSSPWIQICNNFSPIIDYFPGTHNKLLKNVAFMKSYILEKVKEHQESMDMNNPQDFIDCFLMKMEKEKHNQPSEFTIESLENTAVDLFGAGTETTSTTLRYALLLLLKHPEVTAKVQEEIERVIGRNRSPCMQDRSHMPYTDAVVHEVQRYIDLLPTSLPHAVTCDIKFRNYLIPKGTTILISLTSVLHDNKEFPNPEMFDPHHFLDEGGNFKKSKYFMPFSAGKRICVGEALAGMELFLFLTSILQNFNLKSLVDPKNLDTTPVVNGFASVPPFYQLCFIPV
CYP2C19 act = cytochrome P450 2C19 (human) activation; P33261; recombinant CYP2C19, luciferin-H EGE luminescence; stronger effect = higher value; 0 = fully inhibited enzyme, 1 = untreated enzyme; activation factor at 5 µM; 96,000 tested, under 10 active; AID 1025;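 active means activation factor of at least 2 at 5 µM in the primary screen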;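 further: 0 = wells with 2.5 mM tranylcypromine and 1 = vehicle-only wells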
CYP2C19 inh = inhibitors of human CYP2C19. P33261. CYP2C19 Supersomes, luciferin-H EGE luminescence, 30 min. inhibition, % at 5 µM. actives 21% (n = 96,000). AID 778;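 active means CYP2C19 inhibition above a set limit at 5 µM in the primary screen, cut at about 50% in these data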;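 further: plate controls were negative control wells for no effect and 2.5 mM tranylcypromine positive control for full effect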
CYP2C9 inh = inhibitors of human CYP2C9. P11712. CYP2C9 Supersomes, luciferin-H conversion, luminescence. inhibition, % at 5 µM. actives 20% (n = 96,000). AID 777;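 active means blocking of liver enzyme CYP2C9 beyond about 50% at 5 µM, limit read from the data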
Numbers without * were called inactive. A selection: hits, their analogues and other compounds. The true share with any hit is near 31%.

SMILES	CYP2C9 activ	CYP2C19 act	CYP2C19 inh	CYP2C9 inh
COc1ccc(OC)c(C(=O)c2coc3ccc(O)cc23)c1	0.3	0.3	70*	73*
Cc1ccc(N2C(=O)CSC2c2cccs2)cc1 (stereo not given)	0.8	0.2	77*	18
CCC(=O)Nc1ccc(NC(=O)CSc2nnnn2C(C)C)cc1	0.3	1	-2	68*
COc1ccc(S(=O)(=O)Nc2ccc(S(=O)(=O)N3CCCC3)cc2)cc1	0.1	0.5	54*	89*
COc1ccc(C2(CCN)CC(C)N(C)CC2C)cc1 (stereo not given)	1.1	1	2	-10
CCOc1ccccc1OCCCC(=O)NC1=NCCS1	1.7	0.6	37	-69
O=C(CCn1nc(-c2ccccc2)c2ccccc2c1=O)NCC1CCCO1 (stereo not given)	0.5	0.4	56*	54*
CCOc1cc(C)c(Cl)cc1S(=O)(=O)n1cnc2ccccc21	1	0.7	25	0
COc1ccc(CCNc2oc(COc3ccc(Br)cc3)nc2C#N)cc1OC	0.5	0.7	34	51*
Cc1ccccc1C1CC(c2ccccc2OC(F)F)Nc2ncnn21 (stereo not given)	0.4	0.2	75*	60*
Clc1cccc(N2CCN(Cc3nc(-c4ccccc4)no3)CC2)c1	0.9	1	2	14
CCC(C)(C)C(=O)Nc1ncc(S(=O)(=O)c2ccc([N+](=O)[O-])cc2)s1	0.7	0.7	27	26
CCc1cc2ccc(C)cc2nc1SCC(=O)c1ccc(NC(C)=O)cc1	0.1	0.4	63*	92*
COc1ccccc1NS(=O)(=O)c1ccc(Br)s1	0.9	0.1	92*	6
COc1ccc(N(C(=O)COc2ccccc2)C2C=CS(=O)(=O)C2)cc1 (stereo not given)	1	0.9	10	-4
CCCc1nc2sc3ccccc3c(=O)c2c(=O)n1Cc1ccco1	1	1.1	-7	-2
COc1ccc(NC(=O)CSc2nnc(-c3ccncc3)n2CC2CCCO2)c(OC)c1 (stereo not given)	0.7	0.4	60*	28
COc1cccc2c(=O)n(CC(=O)Nc3ccc(F)cc3F)ccc12	0.8	0.4	56*	21
COc1ccc(Br)cc1S(=O)(=O)N(CC(=O)N1CCOCC1)c1ccccc1	0.3	0.4	56*	68*
C=CCNC(=O)c1cc2c(C(F)(F)F)nn(C)c2s1	1	0.9	12	-1
COC(=O)Cc1cc(=O)n2[nH]c(C)nc2n1	1.2	1.2	-20	-23
Cc1ccc(S(=O)(=O)/N=C2\C(=O)c3ccccc3C([O-])=C2n2cc[n+](CCC(C)C)c2)cc1	0.5	0.8	22	53*
CCOc1ccc(-n2c(SCc3ccc(C(=O)OC)o3)nc3c(c2=O)SCC3)cc1	0.1	0.2	82*	87*
CCOC(=O)Cn1c(-c2ccccc2)nc2ccccc2c1=O	0.8	0.9	6	24
COCC(C)n1c(SCC(=O)NCCC2=CCCCC2)nc2ccccc2c1=O (stereo not given)	0.1	0.2	84*	87*
SMILES	CYP2C9 activ	CYP2C19 act	CYP2C19 inh	CYP2C9 inh
O=C(Cn1cnc2ccccc2c1=O)c1c[nH]c2ccccc12	0.7	0.5	53*	31
COc1ccc(N2CCN(C(=O)CCCN3C(=O)c4cccc5cccc(c45)C3=O)CC2)cc1	0.6	0.6	40	41
O=C(CCCCCN1C(=O)CCC1=O)Nc1ccc(Cl)c(C(F)(F)F)c1	0.7	0.3	69*	30
CSc1nc(N2CCCC2)c2c(c1C#N)CC(C)(C)OC2	0.7	0.8	19	29
O=C(CSc1nc2ccccc2o1)NC(=O)NCc1ccccc1	0.7	0.7	28	30
Fc1ccccc1CSc1nnnn1-c1ccc2c(c1)OCO2	0.6	0.1	92*	42
CCCN1Cc2cccc(C(=O)N3CCN(c4cc(Cl)ccc4C)CC3)c2C1=O	0	0.1	89*	96*
CC(C)COc1nc2ccccc2c(=O)n1OCC(=O)O	0.8	0.6	41	22
O=C(CCSc1ccc(Cl)cc1)NC12CC3CC(CC(C3)C1)C2	0.6	0.6	35	37
COC(=O)C1=C(C)N=C2SCCC(=O)N2C1/C=C/c1ccccc1 (stereo not given)	0.7	0.7	35	28
CCCCC(NC(C)=O)c1nc2ccccc2n1CCCC (stereo not given)	0.9	0.9	11	6
COc1ccc(-n2nc3cc(C)c(NC(=O)CC(C)C)cc3n2)cc1	1	1.1	-6	-4
